Reference: PubChem BioAssay (Tox21)
Several values for one entry are separate records, joined by “and”; a condition that tells them apart may be missing. Equal values may be shown once. Results filed as inconclusive are left out. Activity calls are given as the source filed them. Unless noted, calls follow the shape of the dose curve; as a rule, active = well fitted curve in the direction sought with a large enough effect in the repeat runs; inconclusive = weak or mixed curves; inactive = no such curve, though single readings can be large; an effect the other way counts as inactive or inconclusive.

Tests used:
[1] = qHTS assay to identify small molecule agonists of the hypoxia (HIF-1) signaling pathway - cell viability counter screen (AID 1224844; calls by dose curve; also: nearly all actives have a fitted effect of over 50% in size; also: potency is read from the fitted curve at half-maximal effect)
Outline: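 CellTiter-Glo luminescence read-out, 30 min RT, taken in the same wells as the beta-lactamase HRE reporter assay; HRE-bla ME-180 cells, 0.5% dialyzed FBS, 17 hr compound treatment at 37C, 5% CO2.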

[2] = qHTS assay to identify small molecule agonists of H2AX (AID 1224845; active = well fitted activation curve with a large enough effect in the signal ratio in the repeat runs, not every such curve was filed as active; the % refers to the signal ratio)
Outline: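 Phospho-H2AX Ser139 measured by HTRF (ex 320 nm; em 665 and 620 nm) after 24 hr antibody incubation. Compounds, 15 concentrations, 0.76% DMSO, were applied to CHO-K1 cells for 3hr at 37C before lysis.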

[3] = qHTS assay to identify small molecule agonists of the hypoxia (HIF-1) signaling pathway (AID 1224846; active = well fitted activation curve with a large enough effect in the signal ratio in the repeat runs, not every such curve was filed as active; the % refers to the signal ratio)
Outline: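 Beta-lactamase FRET read-out (CCF4-AM substrate) from ME-180 cells carrying an HRE-driven bla reporter, after 17 hrs compound exposure at 37C/5% CO2. Cells were seeded at 2,000 per well in 0.5% dialyzed FBS medium and preincubated 5 hrs.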

[4] = qHTS assay to identify small molecule agonists of H2AX - cell viability counter screen (AID 1224847; calls by dose curve;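 also: wild-type CHO-K1 cells; top concentration of the series differs between compounds; nearly all actives have a fitted effect of over 30% in size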)
Outline: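 After overnight plating of 1000 CHO-K1 cells per well, a 15-concentration compound series was applied for 3 hr at 37C. Luminescence from CellTiter-Glo, read following 30 min at room temperature, reflected cell viability.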

[5] = qHTS RealTime-Glo MT Cell Viability Assay in HepG2 cells - 24 hour (AID 1224867); also: nearly all actives have a fitted effect of over 50% in size; also: potency is read from the fitted curve at half-maximal effect
Outline: (§1)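 HepG2 cells (600/well) were dispensed with RealTime-Glo reagents, incubated 5 h at 37 °C, then treated with compounds in DMSO for up to 40 h. Nonlytic NanoLuc luminescence reflecting viable cells was read at each stated time point.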

[6] = qHTS RealTime-Glo MT Cell Viability Assay in HEK293 cells - 32 hour (AID 1224868); also: nearly all actives have a fitted effect of over 50% in size; also: potency is read from the fitted curve at half-maximal effect
Outline: (§2)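 HEK293 cells seeded with NanoLuc/prosubstrate reagent, rested 5 h at 37 C, then dosed and kept at 37 C up to 40 h. Nonlytic real-time luminescence from viable cells read at 0, 8, 16, 24, 32 and 40 h.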

[7] = A CellTox Green Cytotoxicity Assay to monitor cytotoxicity in HEK293 cells - 0 hour (AID 1224869); also: nearly all actives have a fitted effect of over 50% in size
Outline: (§3)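 Read-out: fluorescence of a cell-impermeant cyanine dye staining DNA of dead cells, proportional to cytotoxicity. HEK293, 600 cells/well with reagent, compound (23 nL DMSO) added after 5 h; reads at 0, 8, 16, 24, 32, 40 h.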

[8] = qHTS RealTime-Glo MT Cell Viability Assay in HepG2 cells - 40 hour (AID 1224870); also: nearly all actives have a fitted effect of over 50% in size; also: potency is read from the fitted curve at half-maximal effect
Outline: (§4)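 Real-time viability: cells seeded at 600 per well together with NanoLuc and cell-permeant prosubstrate, compounds added after 5 h incubation. Luminescence tracked at 0, 8, 16, 24, 32 and 40 h of exposure.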

[9] = A CellTox Green Cytotoxicity Assay to monitor cytotoxicity in HEK293 cells - 40 hour (AID 1224871); also: nearly all actives have a fitted effect of over 45% in size; also: potency is read from the fitted curve at half-maximal effect
Outline: as §3

[10] = qHTS RealTime-Glo MT Cell Viability Assay in HepG2 cells - 8 hour (AID 1224873); also: nearly all actives have a fitted effect of over 55% in size; also: potency is read from the fitted curve at half-maximal effect
Outline: as §4

[11] = qHTS RealTime-Glo MT Cell Viability Assay in HEK293 cells - 40 hour (AID 1224874); details: RealTime-Glo luminescence; max response: stronger effect = lower value; also: nearly all actives have a fitted effect of over 50% in size; also: potency is read from the fitted curve at half-maximal effect
Outline: (§5)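 Luminescence readout at each listed time point; HEK293, 600 cells/well, RealTime-Glo MT reagent added with cells; compounds pinned (23 nL in DMSO) after 5 h at 37 C; continuous culture at 37 C.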

[12] = A CellTox Green Cytotoxicity Assay to monitor cytotoxicity in HEK293 cells - 24 hour (AID 1224875); also: nearly all actives have a fitted effect of over 45% in size; also: potency is read from the fitted curve at half-maximal effect
Outline: as §3

[13] = A CellTox Green Cytotoxicity Assay to monitor cytotoxicity in HepG2 cells - 16 hour (AID 1224876); also: nearly all actives have a fitted effect of over 45% in size; also: potency is read from the fitted curve at half-maximal effect
Outline: (§6)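 HepG2, 600 cells/well premixed w/ CellTox Green; 5 h settle, 37 C/5% CO2; pintool cpd add (DMSO); 37 C, 40 h; fluorescence read at 0, 8, 16, 24, 32, 40 h.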

[14] = qHTS RealTime-Glo MT Cell Viability Assay in HepG2 cells - 32 hour (AID 1224877); also: nearly all actives have a fitted effect of over 55% in size; also: potency is read from the fitted curve at half-maximal effect
Outline: as §1

[15] = A CellTox Green Cytotoxicity Assay to monitor cytotoxicity in HepG2 cells - 24 hour (AID 1224878); also: nearly all actives have a fitted effect of over 45% in size; also: potency is read from the fitted curve at half-maximal effect
Outline: as §6

[16] = A CellTox Green Cytotoxicity Assay to monitor cytotoxicity in HepG2 cells - 40 hour (AID 1224879); also: nearly all actives have a fitted effect of over 40% in size; also: potency is read from the fitted curve at half-maximal effect
Outline: as §6

[17] = qHTS RealTime-Glo MT Cell Viability Assay in HEK293 cells - 0 hour (AID 1224880)
Outline: as §5

[18] = qHTS RealTime-Glo MT Cell Viability Assay in HEK293 cells - 16 hour (AID 1224872); also: nearly all actives have a fitted effect of over 50% in size; also: potency is read from the fitted curve at half-maximal effect
Outline: as §2

[19] = qHTS assay to identify small molecule antagonists of the estrogen related receptor (ERR) signaling pathway from Tox21 library (AID 1224848); also: nearly all actives have a fitted effect of over 50% in size
Outline: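 ERR cell line, 2,000 cells/well. 6 h settle, then compound (DMSO) added; 18 h at 37 C; ONE-Glo luminescence after 30 min RT.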
% is scaled to controls: 0 for no effect and ±100 for the full control effect.

Nc1ncn[nH]1
inactive: Potency [1] | Potency [2] | outcome [3] | Potency [4] | Potency [5] | Potency [6] | Potency [7] | Potency [8] | Potency [9] | Potency [10] | max response [11] -0.91% and 1.15% | Potency [12] | Potency [13] | Potency [14] | Potency [15] | Potency [16] | Potency [17]

CCN(CC)C(=O)C(C)Oc1cccc2ccccc12 (configuration not stated)
inactive: Potency [1] | Potency [2] | outcome [3] | Potency [5] | Potency [6] | Potency [7] | Potency [8] | Potency [9] | Potency [18] | Potency [10] | Potency [12] | Potency [13] | Potency [14] | Potency [15] | Potency [16] | Potency [17]

C[N+](C)(C)C
inactive: Potency [1] | Potency [2] | outcome [3] | Potency [4] | Potency [5] | Potency [6] | Potency [7] | Potency [8] | Potency [10] | max response [11] 4.13% and -0.266% | Potency [12] | Potency [13] | Potency [14] | Potency [15] | Potency [16] | Potency [17]

O=C1Nc2ccc(Cl)cc2C(c2ccccc2)=NC1O (configuration not stated)
inactive: Potency [1] | Potency [2] | outcome [3] | Potency [19] | Potency [5] | Potency [6] | Potency [7] | Potency [8] | Potency [10] | max response [11] -19.7% | Potency [12] | Potency [13] | Potency [14] | Potency [15] | Potency [16] | Potency [17]

CC(C)(C#N)N=NC(C)(C)C#N
inactive: Potency [1] | Potency [2] | outcome [3] | Potency [4] | Potency [5] | Potency [6] | Potency [7] | Potency [8] | Potency [9] | Potency [10] | max response [11] 5.82% and -2% | Potency [12] | Potency [13] | Potency [14] | Potency [15] | Potency [16] | Potency [17]

N#Cc1c(Cl)c(Cl)c(Cl)c(C#N)c1Cl
inactive: Potency [7] | Potency [17]
active: Potency [1] 3.03 µM and 3.09 µM | Potency [5] 21.5 µM and 4.9 µM | Potency [6] 1.7 µM and 1.23 µM | Potency [8] 19.1 µM and 3.47 µM | Potency [9] 6.79 µM and 5.49 µM | Potency [18] 3.4 µM and 1.55 µM | Potency [10] 42.8 µM and 11 µM | Potency [11] 1.7 µM and 1.1 µM | Potency [12] 12.1 µM and 9.77 µM | Potency [13] 24.1 µM and 6.92 µM | Potency [14] 19.1 µM and 3.89 µM | Potency [15] 24.1 µM and 3.09 µM | Potency [16] 19.1 µM and 2.45 µM
